Screening results as filed in PubChem.
Rows were chosen to be rich in hits. Some 4.8% of all compounds tested hit in one or more screens of this group.
SMARCA2 activ – SMARCA2 function activation, primary screen. MG213 cells, MMTV-luciferase reporter, dexamethasone, overnight. activation, % at 9.1 µM. actives 1% (n = 370,000); in the data active = activation above about 7.8%
hcDAF12 agonist – activators of H. contortus DAF-12 nuclear receptor. HEK293 hcDAF-12 lit1-tk-luc reporter, luminescence; 0% DMSO, 100% Δ7-dafachronic acid. activation, % at 6.8 µM. actives 1.4% (n = 370,000);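 active = activation above the mean of all tested compounds plus 3 SD, cut at about 5.5% in these data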
hgDAF12 agonist – activates the H. glycines DAF-12 receptor ligand-binding domain; HEK293 GAL4-hgDAF12 UAS-luciferase reporter, agonist luminescence; normalized to butyrate control; activation, % at 6.8 µM; actives 1.8% (n = 370,000); AID 687014;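 active = activation above a cutoff set at the mean of all screened compounds plus 3 SD, cut at about 10% in these data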
DAX1 inh-1 – inhibits human nuclear receptor DAX1. actives 0.99% (n = 340,000). HEK293 Gal4-DAX1 luciferase reporter, luminescence. P51843. inhibition, % at 6.75 µM;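 active = inhibition above the mean over all tested compounds plus 3 SD, cut at about 4.2% in these data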;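 also: inhibition shows as a rise in luminescence from relieved DAX1 repression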
Target sequence (P51843 207-470 limits assumed): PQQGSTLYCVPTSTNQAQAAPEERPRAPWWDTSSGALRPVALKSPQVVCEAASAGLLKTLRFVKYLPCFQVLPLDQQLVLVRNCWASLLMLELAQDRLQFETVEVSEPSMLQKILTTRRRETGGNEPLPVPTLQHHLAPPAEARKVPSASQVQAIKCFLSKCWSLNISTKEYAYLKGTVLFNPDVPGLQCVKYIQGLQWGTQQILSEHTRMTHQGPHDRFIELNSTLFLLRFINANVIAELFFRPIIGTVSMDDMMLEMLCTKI
DAX1 inh-2 – blocks DAX1 repression of SF-1 activated StAR promoter. HEK293T StAR-luciferase reporter, SF-1/DAX-1 repression relief. inhibition, % at 6.8 µM. actives 1.1% (n = 370,000). AID 652010;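 active = inhibition above the mean over all tested compounds plus 3 SD, cut at about 3.6% in these data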;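 also: higher inhibition means more luminescence from relief of DAX-1 repression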
ssDAF12 agonist – activates DAF-12 receptor from parasite S. stercoralis | HEK293 ssDAF-12/GRIP1 lit1-tk-luc reporter, luminescence; % of 3 µM dafachronic acid response | activation, % at 6.8 µM | actives 1% (n = 370,000) | AID 652126;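 active = activation above the mean over all tested compounds plus 3 SD, cut at about 0.9% in these data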
Of the large screens only hits and unclear results are named; the others gave an inactive call.

O=C(NCc1ccccc1CN1CCCC1)C1CCN(C(=O)c2ccc(F)cc2)CC1	DAX1 inh-2 3.8
O=C(Nc1ccc(Br)cc1F)c1ccc2c(c1)OCCO2	hgDAF12 agonist 11
Cc1ccc(CN2CCCCC(NC(=O)c3ccc(F)c(F)c3)C2=O)cc1 (stereo unspecified)	none (no result: DAX1 inh-1)
COc1ccc(NC(=O)c2cc(C3CCCCN3S(=O)(=O)Cc3ccccc3)on2)cn1 (stereo unspecified)	hgDAF12 agonist 11 (no result: DAX1 inh-1)
COc1cccc(C(=O)NC2=NCCS2)c1	hgDAF12 agonist 10.6
CC(c1nccs1)N(C)C(=O)CCc1nnc(Cc2c[nH]c3ccccc23)o1 (stereo unspecified)	ssDAF12 agonist 3.5
O=c1[nH]c2ccccc2n1C1CCCCC1	DAX1 inh-1 6.1
CCCOc1ccccc1/C=C(\C#N)C(=O)Nc1cccnc1	DAX1 inh-1 5.0
CCNC(=S)Nc1ccc(NC(=O)c2ccccc2O)cc1	ssDAF12 agonist 1.6
Cc1ccccc1S(=O)(=O)Oc1ccc2ccc(O)cc2c1	none
Cc1cc(OCc2cc(C(=O)N(C)CCc3cnn(C)c3)no2)cc(C)c1Cl	DAX1 inh-2 4.2
CN(c1cccnc1)c1ccc(NC(=O)Cc2c[nH]c3ccccc23)cc1Br	hcDAF12 agonist 6.5, ssDAF12 agonist 1.5 (no result: DAX1 inh-1)
COc1ccc(C2CC(=O)C(c3cccc(F)c3)=CN2Cc2ccccc2)cc1 (stereo unspecified)	none (no result: DAX1 inh-1)
O=[N+]([O-])c1cccc2[nH]c(CNc3nc(N4CCOCC4)nc4c3ncn4-c3ccsc3)nc12	none (no result: SMARCA2 activ, DAX1 inh-1, DAX1 inh-2)
Cc1cccc(OCC(C)CN2CCC(C(O)(c3ccccc3)c3ccccc3)CC2)c1 (stereo unspecified)	none (no result: DAX1 inh-1)
C[C@@H]1CN([C@@H](C)CO)C(=O)CCCn2cc(nn2)CO[C@H]1CN(C)C(=O)Nc1cccc(F)c1	none (no result: DAX1 inh-1)
CCCN1CCN(CCCNC(=O)c2cc3c(=O)[nH]c4ccc(C)cc4c3s2)CC1	DAX1 inh-1 6.4
O=C(OCC(=O)c1ccc[nH]1)c1ccc2ccccc2n1	none
Cc1cccc(OCC(=O)N2CCC(c3ccccc3)C2)c1 (stereo unspecified)	hgDAF12 agonist 10.5
CCCCN1C[C@@H](COCc2ccccc2)Oc2cccc(F)c2S1(=O)=O	none (no result: DAX1 inh-1)
N#C/C(=C\c1ccccc1O)C(=O)Nc1cccnc1	none
CCOC(=O)c1sc(NC(=O)c2ccc(CC)s2)nc1C	none
Fc1ccc(-n2nnc(-c3cccnc3)n2)cc1	hgDAF12 agonist 10.9
CCN(CCn1cccn1)C(=O)CCc1nnc(C2(c3ccc(Cl)cc3)CCC2)o1	hgDAF12 agonist 12
O=C(N/N=C/c1cccnc1)c1cc(-c2ccccc2)nc2ccccc12	none
Cc1cccc(CCN2C(Nc3ccccc3)=NC[C@@H]2CC(C)C)c1	DAX1 inh-1 6.7
CC(C)CNC(=O)CC1Oc2ccccc2NC1=O (stereo unspecified)	none (no result: DAX1 inh-1)
CC1CCC(NC(=O)CNC(=O)c2cccs2)CC1 (stereo unspecified)	DAX1 inh-2 4.4
Clc1ccccc1OCc1nnc(-c2ccccc2)o1	hgDAF12 agonist 12.8
Nc1cccnc1Oc1ccccc1F	none
Cc1ccccc1NC(=O)C(=O)NCCCN1CCCC1=O	DAX1 inh-2 3.7
CCOC(=O)[C@@]12CCCC=C1N(CCc1ccc(Cl)cc1)C(=O)[C@H]2CC(=O)NCc1ccccc1	none (no result: DAX1 inh-1)
Cc1ccc(-c2nc(N3CCN(C)CC3)c3ccccc3n2)cc1	hcDAF12 agonist 6.3
C#CCCCN([C@H](C(=O)OC)C(C)C)S(=O)(=O)c1ccc(F)cc1Br	none (no result: DAX1 inh-1)
COc1ccccc1-c1nnc(SCc2ccccn2)n1C	none
CC(NC(=O)C1CCCC1)c1ccccc1 (stereo unspecified)	none
Cc1cc(=O)nc2c3ccccc3n(CC(=O)NC3CCCCC3)n12	none
CCOc1cc(C=NN2CCN(Cc3ccc(C)cc3)CC2)ccc1O	none (no result: DAX1 inh-1)
Cc1ccc2oc(-c3ccc(NC(=O)CC(C)C)cc3)nc2c1	hgDAF12 agonist 10.8
CC(=O)OC12CCCN(C1)/C(=C/c1ccc(Cl)cc1)C2 (stereo unspecified)	none (no result: DAX1 inh-1)
Cc1ccc(C(C)C)c(OCCCCCN2CCOCC2)c1	none
O=C(Nc1ccc2[nH]ccc2c1)c1cc(-c2ccc(Cl)cc2)nc2ccccc12	hcDAF12 agonist 6.2 (no result: DAX1 inh-1)
Cc1cc(NC(=O)CSc2nc3c(C)ccc(C)c3cc2C#N)no1	DAX1 inh-1 5.7
O=C(CSc1ncnc2c1oc1ccccc12)c1cccs1	none
Nc1nc(SCC(=O)N2CCCC2)[nH]c(=O)c1NC(=O)c1ccco1	ssDAF12 agonist 2.3
COc1cccc(N2CCN(C(=O)COc3cc(=O)n(C)c4ccccc34)CC2)c1	none (no result: DAX1 inh-1)
CN(Cc1ccc(C(C)(C)C)cc1)C(=O)C1CCN(C(=O)Nc2ccccc2)CC1	DAX1 inh-1 7.6
COc1cccc(Cn2nnc(C(=O)NCCc3ccc(Cl)cc3)c2N)c1	DAX1 inh-1 5.5
COc1cc(/C=C/C(=O)C2C(=O)C=C(C)OC2=O)cc(OC)c1O (stereo unspecified)	none
Cc1ccc(C)c(NC(=O)c2ccc3c(=O)n4c(nc3c2)CCC4)c1	none
COc1ccccc1N1CCN(C(=O)C(=O)N/N=C/c2cccc(O)c2)CC1	none
O=C(NC(c1ccc(F)cc1)c1ccc2ccccc2n1)C1CCN(Cc2ccc3ccccc3n2)CC1 (stereo unspecified)	none (no result: DAX1 inh-1)
O=C(Nc1ccc(F)cc1)OCc1cn(Cc2ccc(F)cc2)nn1	none (no result: DAX1 inh-1)
Cc1cc(C)cc(S(=O)(=O)N2CCN(c3nc(-c4cccs4)nc4ccccc34)CC2)c1	none (no result: SMARCA2 activ, DAX1 inh-1, DAX1 inh-2)
CCn1c(O)c(C2=c3ccccc3=NC2=O)c2cc(Br)ccc21	ssDAF12 agonist 1.0 (no result: DAX1 inh-1)
Cc1ccccc1CC(=O)NC1CCCc2ccccc21 (stereo unspecified)	none
Cc1ccc(Cl)cc1N1C(=O)CC(Sc2ncccn2)C1=O (stereo unspecified)	DAX1 inh-1 4.7
CCOC(=O)N1CCC(NC(=O)CN2C(=O)CSc3ncccc32)CC1	DAX1 inh-1 5.0
COc1ccc(OC)c(NC(=O)C23CCC(C)(C(=O)O2)C3(C)C)c1 (stereo unspecified)	none
CC1(C)CC2(CC(C)(C)N1)OC(=O)N1CCc3ccccc3C12C (stereo unspecified)	DAX1 inh-1 4.2
O=C(Cn1c(-c2cncs2)nc2ccccc21)NC1CCCCC1	none (no result: DAX1 inh-1)
COc1cccc(Cn2cc(COC(=O)NCCc3ccccc3)nn2)c1	none (no result: DAX1 inh-1)
COc1ccc(CNc2ccc3c(c2)nc(C)n3C)cc1	none
O=C(Nc1ccccc1Oc1ccccc1)NC1CCCCN(Cc2ccc(Cl)cc2)C1=O (stereo unspecified)	none (no result: DAX1 inh-1)
CC(=O)Nc1sc2c(c1C(c1cccc(Cl)c1)N1CCN(CCO)CC1)CCCC2 (stereo unspecified)	DAX1 inh-1 4.9
